High-throughput results from PubChem.
This is a sample that favours compounds with a hit; in the whole collection about 10% have one here.
CtBP-E1A inh: qHTS Assay for Inhibitors of the CtBP/E1A Interaction; CtBP / adenovirus E1A interaction (AlphaScreen); AlphaScreen GST-E1A/His-CtBP binding, 1536-well; active compounds read low; activity change, % (concentration not given with the values); hit rate 0.49% among 340,000; in the data active means activity change below about -65%; inconclusive means mostly about -30% to -63%
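Protein mix (5X: 125 nM each GST-E1A, His-CtBP) was incubated with pinned compound 2 h at 37 deg C in dark, in 50 mM Tris pH 8.0 buffer with 300 mM NaCl. Glutathione donor and nickel acceptor beads followed; AlphaScreen signal read after 1 h.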
JMJD2A Tudor inh: qHTS Assay for Inhibitors of JMJD2A-Tudor Domain. Potency, µM (series often up to 114 µM), most hits filed as inhibitors. AID 504339, 2011. hit rate 4.4% among 390,000. AlphaScreen JMJD2A-Tudor / H3K4me3 peptide binding; further: nearly all actives have a fitted effect of over 50% in size
Target sequence (O75164 whole entry, looked up, the tested form may be a part): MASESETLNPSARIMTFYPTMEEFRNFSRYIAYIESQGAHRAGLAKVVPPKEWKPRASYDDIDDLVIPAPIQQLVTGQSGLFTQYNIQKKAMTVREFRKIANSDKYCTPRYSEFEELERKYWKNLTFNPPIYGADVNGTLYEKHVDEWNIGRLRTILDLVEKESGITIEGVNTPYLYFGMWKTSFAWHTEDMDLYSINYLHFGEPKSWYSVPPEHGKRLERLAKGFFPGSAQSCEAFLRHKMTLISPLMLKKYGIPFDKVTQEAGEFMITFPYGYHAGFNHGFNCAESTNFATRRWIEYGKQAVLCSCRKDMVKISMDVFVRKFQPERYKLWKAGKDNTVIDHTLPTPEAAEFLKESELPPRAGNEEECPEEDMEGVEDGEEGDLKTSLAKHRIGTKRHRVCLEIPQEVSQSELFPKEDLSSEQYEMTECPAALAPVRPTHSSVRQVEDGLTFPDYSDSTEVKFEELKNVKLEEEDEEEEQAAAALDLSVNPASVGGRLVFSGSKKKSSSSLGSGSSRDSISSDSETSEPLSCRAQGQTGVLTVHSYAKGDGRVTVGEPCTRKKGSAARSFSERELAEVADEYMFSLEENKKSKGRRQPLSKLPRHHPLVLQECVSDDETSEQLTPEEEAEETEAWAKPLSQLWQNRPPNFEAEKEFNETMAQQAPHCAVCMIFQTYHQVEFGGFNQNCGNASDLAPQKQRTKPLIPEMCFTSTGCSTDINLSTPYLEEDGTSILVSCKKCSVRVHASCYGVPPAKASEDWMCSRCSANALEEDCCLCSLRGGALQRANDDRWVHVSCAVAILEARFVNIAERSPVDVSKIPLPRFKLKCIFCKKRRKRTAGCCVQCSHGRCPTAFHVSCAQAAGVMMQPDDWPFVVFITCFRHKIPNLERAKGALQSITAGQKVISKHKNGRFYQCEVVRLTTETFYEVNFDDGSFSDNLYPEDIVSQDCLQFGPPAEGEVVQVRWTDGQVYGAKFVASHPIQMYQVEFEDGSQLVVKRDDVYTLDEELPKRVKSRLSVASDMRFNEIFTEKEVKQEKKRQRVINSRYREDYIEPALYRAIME
G9a block: qHTS Assay for Inhibitors of Histone Lysine Methyltransferase G9a | AID 504332, 2011 | G9a H3K9 monomethylation, AlphaScreen, 2 h | hit rate 8.8% among 350,000 | Histone-lysine N-methyltransferase EHMT2 (Homo sapiens), Q96KQ7 | Potency, µM (doses to about 102 µM), hits mostly inhibitors; further: nearly all actives have a fitted effect of over 75% in size
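AlphaScreen read-out: biotin-H3K9 peptide (500 nM) methylation by 20 nM enzyme with 20 uM SAM, 2 h at room temperature after 15 min compound preincubation; anti-monomethyl H3K9 antibody plus donor/acceptor beads, 10 min dark.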
Six1-Eya2 inh: qHTS Assay for Inhibitors of the Six1/Eya2 Interaction. Homeobox protein SIX1 (Homo sapiens) + Protein phosphatase EYA2 (Homo sapiens), …. AlphaScreen GST-Six1/His-Eya2 binding, biochemical; active compounds read low. activity change, % (test concentration not listed). hit rate 0.56% among 360,000. AID 651725, 2012; in the data active means activity change below about -65%; inconclusive means mostly about -30% to -63%
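Six1/Eya2 binding was read as AlphaScreen signal after compounds were pinned into GST-Six1 plus His-tagged Eya2 (5X stock 250/500 nM) in pH 8.0 Tris/NaCl/TCEP buffer, beads added, then incubated 1 h, 37 C, dark.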
BAZ2B inh: qHTS Assay for Inhibitors of BAZ2B. hit rate 4.4% among 360,000. AlphaScreen BAZ2B-H3K14Ac peptide displacement. Potency, µM (doses to about 114 µM), usual class: inhibitors. Bromodomain adjacent to zinc finger domain protein 2B (Homo sapiens), Q9UIF8. AID 504333, 2011; further: nearly all actives have a fitted effect of over 60% in size
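Inhibition is scored as reduced AlphaScreen emission. The BAZ2B/b-H3(5-23)K14Ac complex (50 nM each) in PBS pH 7.4, 0.01% Tween-20 meets compound (up to 110 uM) for 30 min at RT before bead addition.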
HP1b chromo inh: HTS for Inhibitors of HP1-beta Chromodomain Interactions with Methylated Histone Tails; Chromobox protein homolog 1 (Homo sapiens), P83916; AID 540317, 2011; AlphaScreen HP1-beta / biotin-H3K9me3 peptide binding; Potency, µM (highest dose often 114 µM), hits mostly inhibitors; hit rate 0.56% among 390,000; further: nearly all actives have a fitted effect of over 70% in size
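AlphaScreen: HP1-beta (50 nM) preformed 30 min with biotin-H3(1-18)K9me3 peptide (50 nM) in PBS pH 7.4, 0.01% Tween-20. Compound added for 30 min at RT, then streptavidin donor/nickel chelate acceptor beads (10 ug/mL) for 30 min.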
Numbers stand for hits; . = inactive; ? = inconclusive; / = no result shown; ! = repeats disagree; [ ] = dose if it differs, or a comment. Unless noted, the call rests on the fitted dose curve; in most records, active means well fitted inhibition curve with a large enough effect; inconclusive means small, poorly fitted or top-dose-only effect; inactive means no such curve, though single readings can be large or run the other way.

SMILES	CtBP-E1A inh	JMJD2A Tudor inh	G9a block	Six1-Eya2 inh	BAZ2B inh	HP1b chromo inh
Oc1ccc(/C=N/N(Cc2ccccc2)c2ccccc2)c(O)c1O	.	56.2µM	28.2µM	.	28.2µM	?
C=CCn1c(NS(=O)(=O)c2ccccc2)c(S(=O)(=O)c2ccc(C)cc2)c2nc3ccccc3nc21	.	.	2µM	.	.	.
CC(C)CC(=O)Nc1sc2c(c1C(=O)O)CCCCC2	/	.	70.8µM	.	?	.
CN(C)[C@H]1C(=O)C(C(=O)NCN2CCCC2)=C(O)[C@]2(O)C(=O)C3=C(O)c4c(O)cccc4[C@@](C)(O)[C@H]3C[C@@H]12	/	/	7.9µM	/	/	/
CCOC(=O)Cc1cc(=O)n(-c2nc3ccccc3s2)[nH]1	.	.	32µM	.	.	.
Cc1cccc(C)c1NC(=O)C1(N(Cc2ccco2)C(=O)CC2NC(=O)NC2=O)CCCC1 (stereo not drawn)	.	.	.	.	.	.
COc1cccc(CNC(=O)Cc2ccc(NC(=O)C3=C(C)OCCS3)cc2)c1	.	?	.	.	50.1µM	.
Cc1ccc(-c2nc(CN3CCCCC3)cc(CN3CCCCC3)c2O)cc1	.	.	/	.	.	.
Cc1ccc(NC(=O)CC2Nc3cc(C)c(C)cc3NC2=O)c(C)c1 (stereo not drawn)	/	.	.	/	.	.
O=C(c1ccco1)N1CCN(C2=NS(=O)(=O)c3ccccc32)CC1	.	.	.[12.7 µM]	.	.	.
COc1ccc(OC2CCN(S(=O)(=O)c3ccccc3)CC2)cc1	.	.	.	.	.	.
O=C(CSC1=NCCS1)NCc1ccco1	.	18µM	.[12.7 µM]	.	.	.
Cc1ccccc1OCc1nc(C#N)c(N2CCCC2)o1	.	.	28µM	.	45µM	.
O=C(O)c1cc(-c2cccs2)nn1-c1ccc(F)cc1	.	.	44.7µM	.	?	.
CCCC(=O)Nc1nnc(SCC(=O)N2CCCCC2)s1	.	70.8µM	17.8µM	.	.	?
Cn1cccc1C(NC(=O)c1ccccc1)C(Cl)(Cl)Cl (stereo not drawn)	/	.	45µM	.	?	.
COc1ccc(N2CCN(C(=O)c3ccc4nc(N5CCCCC5)sc4c3)CC2)cc1	.	.	8.9µM	.	40µM	.
COc1ccc(C2=Nn3c(nnc3-c3ccc(OC)c(OC)c3)SC2)cc1OC	/	.	/	/	/	/
CCCCCn1c(=O)c2c(nc3n2CCN3c2ccc(Br)cc2)n(C)c1=O	/	.	?	/	?	.
Cc1cccc(CSc2ccc(-c3ccco3)nn2)c1	.	.	.	.	.	.
Cc1nn(Cc2ccc(F)cc2)c2sc(C(=O)Nc3nccs3)cc12	.	.	.	.	.	.
COc1ccc(/C=N/n2c(-c3n[nH]c4c3CCC4)n[nH]c2=S)cc1OC	.	1.41µM	?	.	.	.
CCc1cccc(CN2CCC(CNC(=O)Nc3ccc(Cl)cc3)CC2)c1	/	.	.	.	50.1µM	.
COc1ccccc1C1/C(=C(/O)c2ccc(C)cc2)C(=O)C(=O)N1CCN1CCOCC1 (stereo not drawn)	.	.	28µM	.	.	.
O=C(CSc1nnc(-c2ccc(C(F)(F)F)cn2)o1)Nc1ccccc1Cl	?	20µM	.	-84	18µM	.
SMILES	CtBP-E1A inh	JMJD2A Tudor inh	G9a block	Six1-Eya2 inh	BAZ2B inh	HP1b chromo inh
Cc1ccc(/C=N/n2c(-c3ccncc3)n[nH]c2=S)cc1	/	2.2µM	1.4µM	.	.	.
COc1ccccc1C(CNC(=O)CNC(=O)c1ccc(C)c(C)c1)N1CCCC1 (stereo not drawn)	.	.	.	.	.	.
CCN(CC)S(=O)(=O)c1ccc2c(c1)N(CC(=O)Nc1ccc(Cl)cc1)C(=O)C1CCCN21 (stereo not drawn)	/	.	?	/	.	.
O=C(NN=Cc1ccccc1O)C1CC1	?	.	/	?	/	.
CC(C)CNc1cc(NC2CCCCC2)c2c3c(onc13)-c1ccccc1C2=O	/	28µM	10µM	/	25µM	?
CCCn1c(Nc2nc3ccccc3n2C)nc2ccccc21	.	56µM	.	.	8.9µM	.
NS(=O)(=O)c1ccc(NS(=O)(=O)c2ccc(C3CNC(=O)C3)cc2)cc1 (stereo not drawn)	.	50.1µM	.	.	.	.
CCOC(=O)C1(Cc2cccc(OC)c2)CCN(Cc2cnc(C)s2)CC1	.	.	/	.	.	.
Cc1ccccc1Cc1n[nH]c(=S)n1N	.	2.82µM	2.51µM	.	.	?
COC(=O)C(C(=O)OC)c1ccccc1CNS(=O)(=O)c1ccc(C)cc1	.	/	/	.	/	/
O=C(CNC(=O)c1nc[nH]c1C(=O)N1CCNCC1)OCc1ccccc1	.	50µM	.[12.7 µM]	.	50µM	.
COc1ccc(CN2C(=O)CCC2(C)c2nnnn2-c2ccc3c(c2)OCCO3)cc1OC (stereo not drawn)	.	/	/	.	/	/
CC1=C(C(=O)N(C)C)CC(CC(=O)NC2CCCCC2)C(=O)N1Cc1ccc(F)cc1 (stereo not drawn)	.	/	/	.	/	/
CCC1CN(C(=O)Nc2cc(OC)cc(OC)c2)c2ccccc2S1 (stereo not drawn)	/	.	.	/	.	.
COc1ccc(C(=O)NCc2nnc(SCC(=O)c3ccccc3)n2C)cc1	.	.	.	.	.	.
CCOC(=O)c1cc(S(=O)(=O)Nc2ccc(OC(F)(F)F)cc2)[nH]n1	/	?	3.2µM	/	50µM	.
COc1ccc(-c2nnc(SCC(=O)Nc3c(C)cccc3C)nc2-c2ccc(OC)cc2)cc1	/	.	?	/	.	.
COc1ccc(S(=O)(=O)N2CCOCC2)cc1C(=O)Nc1ccc(N2CCCCCC2)cc1	?	10µM	/	?	/	?
C[n+]1nc(Nc2ccccc2)sc1-c1ccc(C(=O)O)cc1	/	/	.[12.7 µM]	/	.	/
COc1ccc(-c2cc(C(=O)N(C)CC(=O)Nc3cccc(F)c3)c3ccccc3n2)cc1OC	.	/	/	.	/	/
Cc1ccc(-n2c(C)c([N+](=O)[O-])c3ccc(O)c(CN(C)C)c32)cc1	.	.	?	.	.	?
CCOC(=O)[C@@H]1[C@H]2COc3cc(OC)ccc3[C@@H]2N2C(=O)N(c3cccc(Cl)c3)C(=O)[C@@]12C	/	.	/	.	.	.
CCOc1ccc(N2C(=O)CNC2=S)cc1	.	.	.	.	.	.
COC(=O)c1ccc(N2NC(=O)/C(=C/c3ccc(OC)c(OC)c3)C2=O)cc1	/	.	?	.	.	.
CC(C)N=C1NN=C(c2ccc(Cl)c(Cl)c2)CS1	.	?	45µM	.	?	.
O=C(CCN1C(=O)C2C3CC(C(Br)C3Br)C2C1=O)OCC(=O)c1ccccc1 (stereo not drawn)	.	79µM	.	.	.	.
